Screening data deposited in PubChem by several laboratories.
Compounds with a hit are over-represented: about 3.3% of the library has one in this group of screens.
PLK1 kinase inh – blocks human PLK1 kinase activity. recombinant PLK1 kinase, TR-FRET peptide phosphorylation. inhibition, % at 10 µM. P53350. 0.53% of 97,000 active;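 active = inhibition of 50% or more in the single-concentration screen; inactive = inhibition below 50%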
ERb coact inh – ER-beta (human) coactivator binding inhibition; TR-FRET ER-beta LBD / SRC1-Cy5 peptide binding; receptor agonist-loaded with 1 µM estradiol; inhibition, % at 25.6 µM; AID 633; 1.3% of 86,000 active; Q92731;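 active = compounds whose percent inhibition of the receptor-coactivator binding signal exceeds about 50% in the single-dose screen, limit read from the data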
ERa coact pot – enhances coactivator binding to human estrogen receptor alpha; P03372; TR-FRET ERalpha-LBD/SRC-Cy5 coactivator binding, 2 h; 100 = basal binding, no effect; coactivator binding (% of control), % at 25.6 µM; 1.3% of 86,000 active; AID 639; in the data active = activity above about 200%;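 also: binding measured in presence of low estradiol as agonist stimulus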
PLK1 PBD inh – blocks phosphopeptide binding to human Plk1 polo box domain | 0.13% of 97,000 active | Plk1 PBD phosphopeptide binding, fluorescence polarization | P53350 | inhibition, %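 (tested at about 20 µM)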; in the data active = inhibition above about 34%, passing the limit was not always enough
Smad3 inh – Smad3 (human) transcription factor binding inhibition; P84022; TR-FRET Smad3/Dy647-FoxH1 peptide binding, europium anti-His; inhibition, % at 25 µM; 0.29% of 88,000 active; AID 630;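 active = compounds that reduce the energy-transfer binding signal between the protein and its labelled peptide by more than half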
Target sequence (P84022 whole entry, looked up): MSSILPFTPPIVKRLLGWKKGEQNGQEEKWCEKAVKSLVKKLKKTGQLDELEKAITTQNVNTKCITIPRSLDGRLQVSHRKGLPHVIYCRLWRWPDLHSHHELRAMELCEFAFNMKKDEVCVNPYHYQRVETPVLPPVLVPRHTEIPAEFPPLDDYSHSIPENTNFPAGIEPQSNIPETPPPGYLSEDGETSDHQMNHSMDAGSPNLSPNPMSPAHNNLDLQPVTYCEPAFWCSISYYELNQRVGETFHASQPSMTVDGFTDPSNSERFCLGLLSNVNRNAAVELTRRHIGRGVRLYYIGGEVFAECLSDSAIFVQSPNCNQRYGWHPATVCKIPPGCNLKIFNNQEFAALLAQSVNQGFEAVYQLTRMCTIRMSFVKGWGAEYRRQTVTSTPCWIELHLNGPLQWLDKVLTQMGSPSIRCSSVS
ERa SRC1 inh – blocks coactivator binding to human estrogen receptor alpha | AID 629 | TR-FRET ER-alpha LBD / SRC-1 peptide, estradiol-bound | inhibition, % at 25.6 µM | 1.7% of 86,000 active; in the data active = inhibition above about 50%
A number is an active result; [ ] = another dose, or the depositor's remark.

COC(=O)[C@@H]1C(=O)[C@H](C(=O)OC)[C@@H]2CC[C@H]1N2C was read as Smad3 inh inactive.
`O=C(O)C[C@@H]1NCc2cc3ccccc3nc21` gave Smad3 inh 50.6.
For CC(=O)OC1=CC2=CC[C@H]3[C@@H]4CCC(=O)[C@@]4(C)CC(=O)[C@]3(S)[C@]2(C)CC1 the results were Smad3 inh inactive.
For COC(=O)C[C@]1(C(=O)OC)CN(C#N)N(c2ccc(Cl)cc2)C12c1ccccc1-c1ccccc12 the results were PLK1 kinase inh inactive, ERb coact inh inactive, ERa coact pot inactive, PLK1 PBD inh inactive, Smad3 inh 72.1[fluorescence artefact?] and ERa SRC1 inh inactive.
For CCOc1ccc2[nH]c(=O)c(CN(CCO)C3(c4nnnn4C4CCCCC4)CCCCC3)cc2c1 the results were PLK1 kinase inh inactive, ERb coact inh inactive, ERa coact pot 239.2, PLK1 PBD inh inactive, Smad3 inh inactive and ERa SRC1 inh inactive.
Screening CCCCC[CH2][Hg][n+]1c[nH]c2nc(N)[nH]c(=S)c21 returned Smad3 inh inactive.
Screening N#CS.N=C=S.N=C=S.[Cu].[NH2-].[NH2-].[NH2-].[NH2-].c1ccc2ncccc2c1 returned Smad3 inh 62.6.
For CN1CCN(c2ccc(N)cc2)CC1 the results were PLK1 kinase inh inactive, ERb coact inh 90.6[fluorescence artefact?], ERa coact pot inactive, PLK1 PBD inh inactive, Smad3 inh inactive and ERa SRC1 inh 84.0[fluorescence artefact?].
For COc1cc(CN2CCN(C(=O)COc3ccccc3)CC2)cc(OC)c1OC the results were PLK1 kinase inh inactive, ERb coact inh inactive, ERa coact pot inactive, PLK1 PBD inh inactive, Smad3 inh inactive and ERa SRC1 inh inactive.
CC[C@H]1CN2CCc3cc(OC)c(OC)cc3[C@@H]2C[C@@H]1C[C@H]1NCCc2c1[nH]c1ccc(O)cc21 was read as Smad3 inh inactive.
For NNc1c(C(N)=O)c2c(N)ncnc2n1[C@H]1O[C@H](CO)[C@@H](O)[C@@H]1O the results were Smad3 inh inactive.
Cc1ccc2c(c1)CC1(CN2C)C(=O)NC(=O)N(c2cccc(C)c2C)C1=O (centres undefined) was read as PLK1 kinase inh inactive, ERb coact inh inactive, ERa coact pot inactive, PLK1 PBD inh inactive, Smad3 inh inactive and ERa SRC1 inh inactive.
Screening C[C@@]12CN(CC[N+](C)(C)C)C[C@]1(C)[C@H]1CC[C@@H]2O1 returned Smad3 inh inactive.
C[C@]12CCC(=O)C=C1CCC1C2CC[C@@]2(C)C1CC[C@@]2(O)CC#N (some centres undefined) was read as ERb coact inh 54.4, ERa coact pot inactive, Smad3 inh inactive and ERa SRC1 inh inactive.
`Cn1c(=O)c2[nH]cnc2n(C)c1=O.[CH2-][C@H](Cc1cccc2cc(C(=O)O)c(=O)oc12)OC.[Hg].[OH-]` gave Smad3 inh 68.3.
`CCN(CC)P(=O)(NC(=O)C(Cl)(Cl)Cl)N(CC)CC.[Cl-].[Cl-].[Cl-].[Nd+3]` gave PLK1 kinase inh inactive, ERb coact inh 50.3[fluorescence artefact?], ERa coact pot inactive, PLK1 PBD inh inactive, Smad3 inh 67.2[fluorescence artefact?] and ERa SRC1 inh 69.2[fluorescence artefact?].
For CCC(C)NC(=O)c1c(N)n(CCCOC)c2nc3ccccc3nc12 (centres undefined) the results were PLK1 kinase inh inactive, ERb coact inh inactive, ERa coact pot inactive, PLK1 PBD inh inactive, Smad3 inh 52.0 and ERa SRC1 inh inactive.
C[C@@]12CC[C@@H]3[C@H](CCC4=CC(=O)CC[C@H]43)[C@H]1CC[C@H]2OC1(O)C(=O)c2ccccc2C1=O was read as Smad3 inh 53.6.
`Nc1nc(SC2CCC([N+](=O)[O-])C3NONC23)c2[nH]cnc2n1` (centres undefined) gave Smad3 inh inactive.
`CC1=NN(c2ccccc2)C(=O)[C@H]1N=Nc1ccc([As](=O)(O)O)c(O)c1` gave Smad3 inh inactive.
CCCOC(=O)[C@H]1[C@@H](C(=O)O)[C@H]2CC[C@@H]1O2 was read as Smad3 inh inactive.
`O=P1(NC2CCCC2)COc2ccccc2OC1` gave PLK1 kinase inh inactive, ERb coact inh inactive, ERa coact pot inactive, PLK1 PBD inh inactive, Smad3 inh inactive and ERa SRC1 inh inactive.
COc1cc2c3cc1Oc1c(O)c(OC)cc4c1[C@@H](Cc1ccc(cc1)Oc1cc(ccc1O)C[C@@H]3N(C)CC2)N(C)CC4 was read as Smad3 inh 59.4.
Screening C[C@]12CC[C@H](O)C[C@@H]1CC[C@H]1[C@H]2CC[C@]2(C)[C@@H]1CC[C@H]2C(=O)C[C@H](O)C(F)(F)F returned Smad3 inh inactive.
`C[N+]1([O-])[C@@H]2CC(OC(=O)[C@@H](CO)c3ccccc3)C[C@H]1[C@H]1O[C@H]12` (some centres undefined) gave Smad3 inh inactive.
O=S(=O)(Nc1nccs1)c1ccc([As](=O)(O)O)cc1 was read as Smad3 inh 102.0.
C[C@@H]1[C@H]2C=C[C@@H]1[C@H](c1c3ccc(=O)c(O)c-3oc3c(O)c(O)ccc13)[C@@H]2C(=O)O was read as Smad3 inh 102.2.
`O=P1(NCc2ccco2)COc2ccccc2OC1` gave PLK1 kinase inh inactive, ERb coact inh inactive, ERa coact pot 211.0[fluorescence artefact?], PLK1 PBD inh inactive, Smad3 inh inactive and ERa SRC1 inh inactive.
CC12CCC(=O)C=C1CCC1C2CCC2(C)C(O)CCC12 (centres undefined) was read as ERb coact inh inactive, ERa coact pot inactive, Smad3 inh inactive and ERa SRC1 inh inactive.
Screening CC1CCC(NCC(O)c2ccccc2)CC1 (centres undefined) returned PLK1 kinase inh inactive, ERb coact inh inactive, ERa coact pot 293.8[fluorescence artefact?], PLK1 PBD inh inactive, Smad3 inh inactive and ERa SRC1 inh inactive.
For CC(=O)O[C@H]1CC[C@H]2[C@H]3CCC4=C[C@@H](C5SCCS5)[C@H](OC(C)=O)C[C@]4(C)[C@@H]3CC[C@]12C the results were Smad3 inh 98.2.
Screening C[n+]1c(/C=C/c2ccc(O)c3ncccc23)[se]c2ccccc21 returned Smad3 inh inactive.
Screening CC1=C2C(=O)[C@H]3[C@@H](CC=C4C[C@@H](O)CC[C@@]43C)[C@@H]2CC[C@@]12O[C@@H]1C[C@H](C)CN[C@H]1[C@@H]2C returned Smad3 inh inactive.
For Cn1cccc1CN1CCN(C(=O)COc2ccccc2)CC1 the results were PLK1 kinase inh inactive, ERb coact inh 93.1[fluorescence artefact?], ERa coact pot inactive, PLK1 PBD inh inactive, Smad3 inh inactive and ERa SRC1 inh inactive.
`O=C1Nc2ccccc2/C1=C/c1cnc[nH]1` gave PLK1 kinase inh 60.7 and PLK1 PBD inh inactive.
